Values joined by “and” are separate entries in the source; they are usually repeats but may differ in a detail not shown here. Equal values may be shown once. Inconclusive results are not listed. More than one record can exist for a structure, and the calls need not agree. Active and inactive are the calls of the source. How the source made its calls: active means hit-call score of the fitted dose curve at least 0.9, where 1 is the maximum; inconclusive means response in the unintended direction; inactive means score below 0.9.
Legend:
[1] = ATG_M_06_XSP2: Attagene TRANS-FACTORIAL Multi-Species (XSP2) HepG2 Assay for M06 Transcription Factor (Internal Marker) (AID 2283811);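 further: hits are increases in signal above the DMSO baseline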
Method in brief: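 Readout: fluorescent reporter-mRNA peaks by capillary electrophoresis after RT-PCR and HpaI digest, scored upward relative to DMSO. Transfected HepG2, 24 h chemical exposure, with 3 nM 6-alpha-fluorotestosterone and 1.5 nM norgestrel added.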

[2] = test system: turtle Estrogen Receptor (ERa), gene 101933533; experiment: ATG_trERa_XSP2: Attagene TRANS-FACTORIAL Multi-Species (XSP2) HepG2 Assay for turtle Estrogen Receptor (ERa) (AID 2283812);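 further: actives raise reporter signal above DMSO so AC50 reflects agonist activity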
Method in brief: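 Readout is reporter mRNA quantified by RT-PCR with capillary electrophoresis after 24 h compound exposure, increase relative to DMSO. Uses transiently transfected human HepG2 liver cells carrying a chimeric turtle ERa-Gal4 receptor driving GAL4-UAS reporters.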

[3] = molecular target: zebrafish Estrogen Receptor (ER1), esr1 (gene 259252) (UniProt P57717); experiment: ATG_zfER1_XSP2: Attagene TRANS-FACTORIAL Multi-Species (XSP2) HepG2 Assay for zebrafish Estrogen Receptor (ER1) (AID 2283816)
Chain of zebrafish Estrogen Receptor (ER1), esr1 (gene 259252) (P57717 whole entry, looked up, the tested form may be a part): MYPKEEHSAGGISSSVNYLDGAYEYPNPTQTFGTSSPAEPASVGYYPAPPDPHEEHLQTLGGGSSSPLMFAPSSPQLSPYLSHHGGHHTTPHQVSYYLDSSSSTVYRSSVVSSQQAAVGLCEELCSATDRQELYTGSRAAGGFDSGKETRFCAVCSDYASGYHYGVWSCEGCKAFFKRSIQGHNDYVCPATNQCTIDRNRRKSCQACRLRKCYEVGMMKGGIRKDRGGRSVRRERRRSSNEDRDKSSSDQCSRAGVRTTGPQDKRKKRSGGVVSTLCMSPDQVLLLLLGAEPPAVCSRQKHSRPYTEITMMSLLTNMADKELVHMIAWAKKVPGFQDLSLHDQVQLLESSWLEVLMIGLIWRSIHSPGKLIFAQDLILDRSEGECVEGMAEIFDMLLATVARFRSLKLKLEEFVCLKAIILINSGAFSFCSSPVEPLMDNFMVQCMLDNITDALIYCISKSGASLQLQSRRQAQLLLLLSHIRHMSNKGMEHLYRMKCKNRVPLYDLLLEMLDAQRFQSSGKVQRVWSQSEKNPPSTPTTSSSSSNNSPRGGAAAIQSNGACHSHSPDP
Method in brief: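 After 24 h compound exposure, RNA from transfected HepG2 cells was reverse-transcribed and reporter transcripts resolved by capillary electrophoresis. The TRANS format reads exogenous zebrafish ER1-Gal4 chimera activity on GAL4-UAS elements; gain of signal against DMSO.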

[4] = molecular target: chicken Estrogen Receptor (ERa), ESR1 (gene 396099) (UniProt P06212); experiment: ATG_chERa_XSP2: Attagene TRANS-FACTORIAL Multi-Species (XSP2) HepG2 Assay for chicken Estrogen Receptor (ERa) (AID 2283817);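 further: actives raise reporter signal above DMSO so AC50 reflects ER activation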
Chain of chicken Estrogen Receptor (ERa), ESR1 (gene 396099) (P06212 whole entry, looked up, the tested form may be a part): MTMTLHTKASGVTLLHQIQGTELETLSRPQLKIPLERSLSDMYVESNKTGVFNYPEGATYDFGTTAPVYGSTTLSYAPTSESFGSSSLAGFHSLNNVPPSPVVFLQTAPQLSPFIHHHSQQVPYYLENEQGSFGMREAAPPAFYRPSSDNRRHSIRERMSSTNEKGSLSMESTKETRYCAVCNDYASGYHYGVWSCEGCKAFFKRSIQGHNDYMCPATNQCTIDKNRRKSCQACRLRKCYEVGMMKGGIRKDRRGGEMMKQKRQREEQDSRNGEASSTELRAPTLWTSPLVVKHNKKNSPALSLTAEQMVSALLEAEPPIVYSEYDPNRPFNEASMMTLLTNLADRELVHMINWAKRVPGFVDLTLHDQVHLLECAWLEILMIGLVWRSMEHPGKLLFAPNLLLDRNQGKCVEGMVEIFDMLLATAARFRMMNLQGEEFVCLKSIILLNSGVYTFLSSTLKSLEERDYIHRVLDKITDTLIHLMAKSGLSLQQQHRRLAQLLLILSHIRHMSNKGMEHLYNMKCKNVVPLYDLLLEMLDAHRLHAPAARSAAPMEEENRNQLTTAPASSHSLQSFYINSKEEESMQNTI
Method in brief: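 Readout: fluorescent reporter-transcript fragments resolved by capillary electrophoresis after RT-PCR and HpaI cut. Chicken ERa-Gal4 fusion in transiently transfected HepG2, dosed for 24 h; activity taken as increase over DMSO baseline.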

[5] = test system: frog Estrogen Receptor (ER), gene 398734; experiment: ATG_frER1_XSP2: Attagene TRANS-FACTORIAL Multi-Species (XSP2) HepG2 Assay for frog Estrogen Receptor (ER) (AID 2283821);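 further: hits raise reporter mRNA above DMSO baseline so potency means agonist or activator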
Method in brief: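 Reporter mRNA induction, detected as fluorescence after RT-PCR and capillary electrophoresis, is the endpoint; activity is fitted upward against DMSO. Cells are human liver HepG2 carrying transfected NR-Gal4 chimeras with GAL4-UAS-driven reporters, harvested 24 h post-dosing.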

[6] = test system: zebrafish Estrogen Receptor (ER2b), gene 317733; experiment: ATG_zfER2b_XSP2: Attagene TRANS-FACTORIAL Multi-Species (XSP2) HepG2 Assay for zebrafish Estrogen Receptor (ER2b) (AID 2283823);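 further: fitted upward as reporter gain over DMSO so potency reflects activation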
Method in brief: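 Transfect HepG2 with GAL4-UAS reporter constructs; dose chemicals, 24 h; isolate RNA, RT-PCR, FAM-label, HpaI digest; capillary electrophoresis. Gain-of-signal vs DMSO.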

[7] = molecular target: human Thyroid hormone Receptor alpha (TRa), THRA (gene 7067) (UniProt P10827); experiment: ATG_hTRa_XSP1: Attagene TRANS-FACTORIAL Multi-Species (XSP1) HepG2 Assay for human Thyroid hormone Receptor alpha (TRa) (AID 2283805)
Chain of human Thyroid hormone Receptor alpha (TRa), THRA (gene 7067) (P10827 whole entry, looked up, the tested form may be a part): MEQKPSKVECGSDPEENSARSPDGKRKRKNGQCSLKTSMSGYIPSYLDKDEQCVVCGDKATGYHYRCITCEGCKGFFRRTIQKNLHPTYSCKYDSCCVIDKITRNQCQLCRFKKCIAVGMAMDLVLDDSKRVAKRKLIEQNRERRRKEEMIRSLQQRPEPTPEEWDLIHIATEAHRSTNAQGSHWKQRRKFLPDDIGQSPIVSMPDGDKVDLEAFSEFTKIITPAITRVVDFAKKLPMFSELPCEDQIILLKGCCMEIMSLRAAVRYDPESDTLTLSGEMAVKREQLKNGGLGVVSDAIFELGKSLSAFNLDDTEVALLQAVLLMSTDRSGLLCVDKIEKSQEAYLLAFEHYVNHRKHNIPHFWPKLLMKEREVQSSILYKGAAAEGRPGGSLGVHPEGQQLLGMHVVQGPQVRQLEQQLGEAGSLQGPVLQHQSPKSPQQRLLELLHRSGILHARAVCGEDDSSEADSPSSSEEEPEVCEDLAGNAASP
Method in brief: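 Reporter transcripts from the human TRa-Gal4 TRANS unit quantified by RT-PCR, fluorescent labeling and capillary electrophoresis after 24 hours of chemical exposure in transfected HepG2 cells; medium contains 3 nM 6-alpha-fluorotestosterone. Positive direction fit against DMSO.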

[8] = molecular target: zebrafish Thyroid Hormone Receptor beta (TRb), thrb (gene 30607) (UniProt Q9PVE4); experiment: ATG_zfTRb_XSP1: Attagene TRANS-FACTORIAL Multi-Species (XSP1) HepG2 Assay for zebrafish Thyroid Hormone Receptor beta (TRb) (AID 2283809)
Chain of zebrafish Thyroid Hormone Receptor beta (TRb), thrb (gene 30607) (Q9PVE4 whole entry, looked up, the tested form may be a part): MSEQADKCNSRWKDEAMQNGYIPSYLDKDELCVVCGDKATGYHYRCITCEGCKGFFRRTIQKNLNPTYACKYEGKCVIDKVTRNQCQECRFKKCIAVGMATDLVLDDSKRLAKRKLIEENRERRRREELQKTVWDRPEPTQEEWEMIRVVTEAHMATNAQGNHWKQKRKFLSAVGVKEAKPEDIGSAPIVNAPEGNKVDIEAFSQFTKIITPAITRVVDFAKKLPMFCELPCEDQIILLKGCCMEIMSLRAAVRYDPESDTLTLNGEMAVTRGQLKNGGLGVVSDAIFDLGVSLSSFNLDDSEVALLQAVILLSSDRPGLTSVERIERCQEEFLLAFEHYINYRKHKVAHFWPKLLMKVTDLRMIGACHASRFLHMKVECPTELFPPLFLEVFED
Method in brief: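 HepG2 cells transiently transfected with multiplexed GAL4-UAS reporter units expressing chimeric zebrafish TRb–Gal4. Dosed 24 h with 3 nM 6-alpha-fluorotestosterone present; reporter mRNA measured by RT-PCR, HpaI digestion and capillary electrophoresis; gain of signal versus DMSO.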

[9] = ATG_XTT_Cytotoxicity_XSP1: Cytotoxicity Assessment in the Attagene TRANS-FACTORIAL Multi-Species (XSP1) HepG2 Assay (AID 2283810)
Method in brief: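 XTT viability readout taken at 24 hours post-dosing in HepG2 liver cells co-treated with 3 nM 6-alpha-fluorotestosterone. Signal loss relative to DMSO controls reflects cytotoxicity.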

[10] = molecular target: GAL4 Transcription Factor (Internal Marker), GAL4 (gene 855828) (UniProt P04386); experiment: ATG_GAL4_XSP2: Attagene TRANS-FACTORIAL Multi-Species (XSP2) HepG2 Assay for GAL4 Transcription Factor (Internal Marker) (AID 2283814);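 further: GAL4 reporter mRNA background control in MRTU transfected cells not a receptor target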
Chain of GAL4 Transcription Factor (Internal Marker), GAL4 (gene 855828) (P04386 whole entry, looked up, the tested form may be a part): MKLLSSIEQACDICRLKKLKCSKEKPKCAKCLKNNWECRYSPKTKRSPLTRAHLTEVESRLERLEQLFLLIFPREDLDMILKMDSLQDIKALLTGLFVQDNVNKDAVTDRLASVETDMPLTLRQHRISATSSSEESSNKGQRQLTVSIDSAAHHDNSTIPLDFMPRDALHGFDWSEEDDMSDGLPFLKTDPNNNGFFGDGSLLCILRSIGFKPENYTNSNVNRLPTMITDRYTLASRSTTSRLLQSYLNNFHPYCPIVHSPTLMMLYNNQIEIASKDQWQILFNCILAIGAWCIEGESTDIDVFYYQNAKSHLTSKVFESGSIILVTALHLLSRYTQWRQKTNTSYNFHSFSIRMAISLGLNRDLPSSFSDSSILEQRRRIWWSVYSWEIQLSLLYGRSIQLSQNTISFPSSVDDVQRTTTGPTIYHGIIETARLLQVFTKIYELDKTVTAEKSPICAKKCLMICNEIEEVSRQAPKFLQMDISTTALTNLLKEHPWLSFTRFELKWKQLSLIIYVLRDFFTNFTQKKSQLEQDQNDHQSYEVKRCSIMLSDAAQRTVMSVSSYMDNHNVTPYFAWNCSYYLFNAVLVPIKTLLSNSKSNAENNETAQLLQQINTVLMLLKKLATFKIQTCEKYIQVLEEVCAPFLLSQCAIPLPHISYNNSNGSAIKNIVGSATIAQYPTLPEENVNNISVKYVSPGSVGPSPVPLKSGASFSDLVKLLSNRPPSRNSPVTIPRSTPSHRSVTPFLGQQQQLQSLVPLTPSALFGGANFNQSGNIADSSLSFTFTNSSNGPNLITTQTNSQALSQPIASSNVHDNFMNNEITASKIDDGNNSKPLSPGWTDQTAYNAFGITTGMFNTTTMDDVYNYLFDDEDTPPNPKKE
Method in brief: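 Background-control readout: gain-of-signal fitted against DMSO. After 24 h exposure of transfected HepG2 (MRTU, GAL4-UAS reporters; 3 nM 6-alpha-fluorotestosterone, 1.5 nM norgestrel present), transcripts quantified by RT-PCR and capillary electrophoresis fluorescence.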

[11] = test system: chicken Androgen Receptor (AR), gene 422165; experiment: ATG_chAR_XSP2: Attagene TRANS-FACTORIAL Multi-Species (XSP2) HepG2 Assay for chicken Androgen Receptor (AR) (AID 2283819);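 further: hits raise reporter mRNA above DMSO so potency is for activation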
Method in brief: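 Readout is reporter mRNA induction via RT-PCR/capillary electrophoresis after 24 h chemical exposure, positive direction relative to DMSO. Transiently transfected HepG2 express chimeric chicken AR–GAL4; AR stimulated by 3 nM 6-alpha-fluorotestosterone and 1.5 nM norgestrel.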

[12] = ATG_M_19_XSP2: Attagene TRANS-FACTORIAL Multi-Species (XSP2) HepG2 Assay for M32 Transcription Factor (Internal Marker) (AID 2283822)
Method in brief: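 Internal background marker in a multi-species nuclear receptor TRANS panel: transfected HepG2 cells exposed 24 h, with 3 nM 6-alpha-fluorotestosterone and 1.5 nM norgestrel present. Readout is RT-PCR of reporter transcripts resolved by capillary electrophoresis, gain-of-signal versus DMSO.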

[13] = ATG_M_32_XSP2: Attagene TRANS-FACTORIAL Multi-Species (XSP2) HepG2 Assay for M19 Transcription Factor (Internal Marker) (AID 2283826)
Method in brief: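 Read-out: fluorescent reporter mRNA fragments resolved by capillary electrophoresis after RT-PCR, gain-of-signal versus DMSO baseline. Cells were human HepG2 carrying transfected multi-reporter units, exposed 24 h. Medium contained 3 nM 6-alpha-fluorotestosterone plus 1.5 nM norgestrel.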

[14] = test system: turtle Thyroid Hormone Receptor, alpha (TRa), gene 101949057; experiment: ATG_trTRa_XSP1: Attagene TRANS-FACTORIAL Multi-Species (XSP1) HepG2 Assay for turtle Thyroid Hormone Receptor, alpha (TRa) (AID 2283806)
Method in brief: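 After 24 h chemical exposure, reporter transcripts were measured by RT-PCR with fluorescent primer extension, HpaI digestion and capillary electrophoresis. Cells were transiently transfected HepG2 expressing exogenous NR-Gal4 chimeras; medium contained 3 nM 6-alpha-fluorotestosterone; fitted upward relative to DMSO.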

[15] = molecular target: zebrafish Thyroid Hormone Receptor alpha (TRa), thraa (gene 30670) (UniProt Q98867); experiment: ATG_zfTRa_XSP1: Attagene TRANS-FACTORIAL Multi-Species (XSP1) HepG2 Assay for zebrafish Thyroid Hormone Receptor alpha (TRa) (AID 2283807)
Chain of zebrafish Thyroid Hormone Receptor alpha (TRa), thraa (gene 30670) (Q98867 whole entry, looked up, the tested form may be a part): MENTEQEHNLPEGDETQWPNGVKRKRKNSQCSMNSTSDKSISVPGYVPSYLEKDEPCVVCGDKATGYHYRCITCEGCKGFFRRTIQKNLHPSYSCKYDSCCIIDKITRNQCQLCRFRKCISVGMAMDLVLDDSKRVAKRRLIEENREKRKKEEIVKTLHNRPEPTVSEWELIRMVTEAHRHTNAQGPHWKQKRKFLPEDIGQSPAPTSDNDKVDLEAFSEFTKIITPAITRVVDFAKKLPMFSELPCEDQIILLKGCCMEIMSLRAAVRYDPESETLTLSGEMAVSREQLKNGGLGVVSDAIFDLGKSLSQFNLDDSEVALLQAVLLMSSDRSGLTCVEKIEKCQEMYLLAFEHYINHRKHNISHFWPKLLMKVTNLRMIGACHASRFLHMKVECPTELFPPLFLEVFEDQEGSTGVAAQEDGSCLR
Method in brief: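 Reporter transcripts driven by a chimeric zebrafish TRa–Gal4 protein were measured by RT-PCR with fluorescent labelling and capillary electrophoresis. These came from transiently transfected HepG2 cells after 24 h chemical exposure, with 3 nM 6-alpha-fluorotestosterone added; baseline was DMSO.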

[16] = molecular target: Estrogen receptor beta (Homo sapiens) (UniProt Q92731); experiment: ATG_hERb_XSP2: Attagene TRANS-FACTORIAL Multi-Species (XSP2) HepG2 Assay for human Estrogen Receptor (ERb) (AID 2283813);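 further: actives raise reporter mRNA above DMSO so AC50 reflects agonist induction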
Chain of Estrogen receptor beta (Homo sapiens) (Q92731 whole entry, looked up, the tested form may be a part): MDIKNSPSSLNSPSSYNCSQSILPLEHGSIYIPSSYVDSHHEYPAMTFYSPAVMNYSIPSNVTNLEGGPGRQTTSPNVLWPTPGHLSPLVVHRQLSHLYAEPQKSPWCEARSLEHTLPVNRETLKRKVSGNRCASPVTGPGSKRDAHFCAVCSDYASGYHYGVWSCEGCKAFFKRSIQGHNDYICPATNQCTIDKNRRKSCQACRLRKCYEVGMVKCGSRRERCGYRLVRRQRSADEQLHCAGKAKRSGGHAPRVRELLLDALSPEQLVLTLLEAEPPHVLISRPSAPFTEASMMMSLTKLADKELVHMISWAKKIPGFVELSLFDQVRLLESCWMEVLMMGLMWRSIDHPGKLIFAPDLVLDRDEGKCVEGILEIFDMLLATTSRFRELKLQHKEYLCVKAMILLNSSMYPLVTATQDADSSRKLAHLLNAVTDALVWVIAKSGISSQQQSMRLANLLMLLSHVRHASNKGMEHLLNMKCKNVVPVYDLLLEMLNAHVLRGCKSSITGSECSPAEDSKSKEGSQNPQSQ
Method in brief: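 Transient TRANS reporter system in HepG2: after 24 h of chemical, RNA is reverse-transcribed, reporter cDNA amplified, FAM-labelled and sized by capillary electrophoresis. Induction of the human ERb-Gal4 reporter is measured relative to DMSO.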

[17] = test system: zebrafish Androgen Receptor (AR), gene 100005148; experiment: ATG_zfAR_XSP2: Attagene TRANS-FACTORIAL Multi-Species (XSP2) HepG2 Assay for zebrafish Androgen Receptor (AR) (AID 2283825);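 further: hits raise reporter mRNA above DMSO so AC50 reflects agonist-type gain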
Method in brief: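 After 24 h compound exposure in medium with 3 nM 6-alpha-fluorotestosterone plus 1.5 nM norgestrel, HepG2 cells carrying zebrafish AR–GAL4 reporter constructs were assessed for reporter mRNA gain by RT-PCR and capillary electrophoresis.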

[18] = molecular target: frog Thyroid hormone Receptor alpha (TRa), thra-a (gene 397942) (UniProt P15204); experiment: ATG_frTRa_XSP1: Attagene TRANS-FACTORIAL Multi-Species (XSP1) HepG2 Assay for frog Thyroid hormone Receptor alpha (TRa) (AID 2283804)
Chain of frog Thyroid hormone Receptor alpha (TRa), thra-a (gene 397942) (P15204 whole entry, looked up, the tested form may be a part): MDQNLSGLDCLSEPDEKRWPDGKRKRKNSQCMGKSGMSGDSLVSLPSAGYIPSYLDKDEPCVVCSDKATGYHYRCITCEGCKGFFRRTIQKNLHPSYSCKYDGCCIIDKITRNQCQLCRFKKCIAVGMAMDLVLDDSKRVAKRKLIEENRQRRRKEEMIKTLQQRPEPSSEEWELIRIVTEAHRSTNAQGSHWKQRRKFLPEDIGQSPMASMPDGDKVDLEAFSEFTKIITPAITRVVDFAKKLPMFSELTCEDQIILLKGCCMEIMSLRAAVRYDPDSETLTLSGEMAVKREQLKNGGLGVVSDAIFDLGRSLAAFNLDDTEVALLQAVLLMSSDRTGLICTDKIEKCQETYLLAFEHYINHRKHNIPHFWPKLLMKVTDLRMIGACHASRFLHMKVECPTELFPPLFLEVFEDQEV
Method in brief: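 Reporter transcript induction, measured by RT-PCR with 6-FAM labelling and capillary electrophoresis, 24 hr after dosing transiently transfected HepG2 cells expressing a frog TRa-GAL4 fusion; medium contained 3 nM 6-alpha-fluorotestosterone; increase over DMSO scored.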

[19] = molecular target: human Thyroid hormone Receptor beta (TRb), THRB (gene 7068) (UniProt P10828); experiment: ATG_hTRb_XSP1: Attagene TRANS-FACTORIAL Multi-Species (XSP1) HepG2 Assay for human Thyroid hormone Receptor beta (TRb) (AID 2283808)
Chain of human Thyroid hormone Receptor beta (TRb), THRB (gene 7068) (P10828 whole entry, looked up, the tested form may be a part): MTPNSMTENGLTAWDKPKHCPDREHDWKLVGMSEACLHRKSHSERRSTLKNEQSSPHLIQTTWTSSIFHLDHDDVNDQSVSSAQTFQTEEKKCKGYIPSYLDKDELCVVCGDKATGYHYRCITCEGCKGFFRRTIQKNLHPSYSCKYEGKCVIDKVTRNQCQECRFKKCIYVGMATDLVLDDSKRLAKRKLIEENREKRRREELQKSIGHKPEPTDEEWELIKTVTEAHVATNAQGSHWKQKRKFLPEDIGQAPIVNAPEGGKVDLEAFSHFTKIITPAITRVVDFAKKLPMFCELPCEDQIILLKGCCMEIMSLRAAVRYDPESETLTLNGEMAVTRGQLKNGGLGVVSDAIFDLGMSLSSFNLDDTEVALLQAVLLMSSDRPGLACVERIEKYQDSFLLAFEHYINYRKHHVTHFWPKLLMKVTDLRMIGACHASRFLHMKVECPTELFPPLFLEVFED
Method in brief: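 Readout is reporter mRNA induction measured by RT-PCR, fluorescent labelling and capillary electrophoresis, fitted upward relative to DMSO. Transiently transfected human HepG2 cells expressing NR-Gal4 chimeras were dosed for 24 h, medium containing 3 nM 6-alpha-fluorotestosterone.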

Measured: AC50

N#Cc1c[nH]cc1-c1cccc2c1OC(F)(F)O2
inactive: [1] | [5]
active: [2] 2.37 µM and 1.02 µM | [3] 25.9 µM | [4] 1.68 µM and 2.04 µM | [5] 4.14 µM | [6] 23.2 µM and 17.5 µM

CSC(=O)c1c(C(F)F)nc(C(F)(F)F)c(C(=O)SC)c1CC(C)C
active: [6] 15.7 µM
inactive: [7] | [8] | [9] | [2] | [10] | [3] | [4] | [11] | [5] | [12] | [13]

Cc1c(COC(=O)[C@@H]2[C@H](/C=C(\Cl)C(F)(F)F)C2(C)C)cccc1-c1ccccc1
inactive: [14] | [15] | [16] | [10] | [3] | [12] | [17]
active: [2] 38.7 µM | [4] 30.5 µM | [5] 49.3 µM | [6] 100 µM

C=C(C)CN(CC)c1c([N+](=O)[O-])cc(C(F)(F)F)cc1[N+](=O)[O-]
inactive: [1] | [16] | [3]
active: [2] 4.03 µM and 12.5 µM | [4] 11 µM and 28.2 µM | [5] 6.84 µM and 32.4 µM | [6] 33.3 µM and 38 µM

CCN(CC)C(=O)C(C)Oc1cccc2ccccc12 (centres undefined)
inactive: [18] | [7] | [14] | [19] | [8] | [9] | [1] | [16] | [3] | [5] | [13]
active: [2] 10.5 µM | [4] 7.35 µM | [6] 65.7 µM

COP(=S)(OC)Oc1ccc([N+](=O)[O-])c(C)c1
inactive: [7] | [14] | [15] | [19] | [8] | [9] | [1] | [3]
active: [2] 31.9 µM | [16] 47.5 µM | [4] 38.3 µM | [5] 50.4 µM | [6] 54.5 µM

Reference: PubChem BioAssay (EPA / NIEHS)
